Holding throughout (conditions): mRNA level, 48 h; actives raise or lower the signal
Read-out in experiment [1]: ABC Transporter (ABCB1), ABCB1 (gene 5243)
Nature of the experiment: LTEA_HepaRG_ABCB1: Life Technologies and Expression Analysis (LTEA) Assay for ABC Transporter (ABCB1) using HepaRG (AID 2283460). An outline of the steps: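 Human liver HepaRG line treated 48 h with up to 100 uM compound (eight half-log points, 0.5% DMSO); ABCB1 mRNA change fitted bidirectionally against DMSO controls.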

Read-out in experiment [2]: growth arrest and DNA damage 45 (GADD45B), GADD45B (gene 4616)
Nature of the experiment: LTEA_HepaRG_GADD45B: Life Technologies and Expression Analysis (LTEA) Assay for growth arrest and DNA damage 45 (GADD45B) using HepaRG (AID 2283461). In short, it runs like this:
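Transcript level quantified by Fluidigm TaqMan qRT-PCR with three housekeeping genes for normalization, analyzed for up- or down-regulation against 0.5% DMSO. HepaRG cultures dosed 48 h at eight half-log concentrations up to 100 uM, duplicates.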

Read-out in experiment [3]: ABC Transporter (ABCC3), ABCC3 (gene 8714)
The experiment can be described thus: LTEA_HepaRG_ABCC3: Life Technologies and Expression Analysis (LTEA) Assay for ABC Transporter (ABCC3) using HepaRG (AID 2283462). In short, it runs like this: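 Transcript level by TaqMan qRT-PCR, normalised to three housekeeping genes, fitted in both directions relative to vehicle. Chemicals tested in duplicate at eight half-log concentrations up to 100 uM for 48 h on HepaRG cells (0.5% DMSO).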

Read-out in experiment [4]: ABC Transporter (ABCC2), ABCC2 (gene 1244)
The experiment can be described thus: LTEA_HepaRG_ABCC2: Life Technologies and Expression Analysis (LTEA) Assay for ABC Transporter (ABCC2) using HepaRG (AID 2283464). In short, it runs like this:
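Endpoint is ABCC2 transcript level from qRT-PCR, normalized to three housekeeping genes and fitted bidirectionally relative to DMSO. Human HepaRG cells received test chemical for 48 h at up to 100 uM (8 points, half-log steps, 0.5% DMSO), duplicate wells.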

Read-out in experiment [5]: Broad substrate specificity ATP-binding cassette transporter ABCG2 (Homo sapiens) (UniProt Q9UNQ0)
The experiment can be described thus: LTEA_HepaRG_ABCG2: Life Technologies and Expression Analysis (LTEA) Assay for ABC Transporter (ABCG2) using HepaRG (AID 2283465). In short, it runs like this: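 Gene expression of ABCG2 in HepaRG liver cells is quantified by qRT-PCR following 48 h exposure across an eight-point series topping at 100 uM. Values come from bidirectional fitting relative to DMSO vehicle.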

Read-out in experiment [6]: ATP-citrate lyase (ACLY), ACLY (gene 47)
Nature of the experiment: LTEA_HepaRG_ACLY: Life Technologies and Expression Analysis (LTEA) Assay for ATP-citrate lyase (ACLY) using HepaRG (AID 2283466). In short, it runs like this: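 ACLY expression changes in human HepaRG liver cells are quantified by qRT-PCR after 48 h exposure to test chemicals (maximum 100 uM, half-log steps). Values are fitted in both directions relative to 0.5% DMSO vehicle.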

Read-out in experiment [7]: Peroxisomal acyl-coenzyme A oxidase 1 (ACOX1) gene, ACOX1 (gene 51)
The experiment can be described thus: LTEA_HepaRG_ACOX1: Life Technologies and Expression Analysis (LTEA) Assay for Peroxisomal acyl-coenzyme A oxidase 1 (ACOX1) gene using HepaRG (AID 2283467). An outline of the steps: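 Human HepaRG hepatic cultures, 48 h treatment with test chemicals up to 100 uM. ACOX1 expression read by qRT-PCR relative to 0.5% DMSO vehicle.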

Read-out in experiment [8]: Alkaline Phosphatase, Placental (ALPP) gene, ALPP (gene 250)
The experiment can be described thus: LTEA_HepaRG_ALPP: Life Technologies and Expression Analysis (LTEA) Assay for Alkaline Phosphatase, Placental (ALPP) gene using HepaRG (AID 2283468). An outline of the steps: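 ALPP transcript level, measured by qRT-PCR and normalized to three housekeeping genes (ACTB, GAPDH, POLR2A), after 48 h dosing of differentiated HepaRG in serum-free induction medium. Top concentration 100 uM with half-log dilutions (8 points, 0.5% DMSO, duplicates); bidirectional fitting relative to DMSO.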

Read-out in experiment [9]: Bcl-2 (BAD) gene, BAD (gene 572)
Nature of the experiment: LTEA_HepaRG_BAD: Life Technologies and Expression Analysis (LTEA) Assay for Bcl-2 (BAD) gene using HepaRG (AID 2283469). In short, it runs like this:
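Activity values reflect up- or down-regulation of BAD mRNA in human HepaRG hepatic cells treated 48 h in serum-free medium, with eight-point half-log dosing capped at 100 uM and 0.5% DMSO vehicle.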

Read-out in experiment [10]: Bcl-2 (BAX) gene, BAX (gene 581)
Nature of the experiment: LTEA_HepaRG_BAX: Life Technologies and Expression Analysis (LTEA) Assay for Bcl-2 (BAX) gene using HepaRG (AID 2283470). In short, it runs like this: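 Gene expression measured by Fluidigm qRT-PCR with three housekeeping genes for normalisation. HepaRG cells, plated 48 h beforehand, treated 48 h at up to 100 uM (8-point, half-log) in 0.5% DMSO. Bidirectional fitting versus DMSO.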

Read-out in experiment [11]: adenosine kinase (ADK) gene, ADK (gene 132)
Nature of the experiment: LTEA_HepaRG_ADK: Life Technologies and Expression Analysis (LTEA) Assay for adenosine kinase (ADK) gene using HepaRG (AID 2283471). In short, it runs like this: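 ADK expression quantified by qRT-PCR, normalised to three housekeeping genes, after 48 h exposure of HepaRG cells to eight concentrations (top 100 uM, half-log steps, duplicate, 0.5% DMSO). Up- or down-regulation fitted relative to vehicle.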

Read-out in experiment [12]: Alpha-fetoprotein (AFP) gene, AFP (gene 174)
Nature of the experiment: LTEA_HepaRG_AFP: Life Technologies and Expression Analysis (LTEA) Assay for Alpha-fetoprotein (AFP) gene using HepaRG (AID 2283472). An outline of the steps:
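AFP transcript measured by TaqMan qRT-PCR with three housekeeping genes for normalization, after 48 h chemical treatment of HepaRG cells (top 100 uM, half-log steps, 0.5% DMSO). Gain or loss fitted against vehicle.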

Read-out in experiment [13]: BCL2L11 (gene 10018)
Nature of the experiment: LTEA_HepaRG_BCL2L11: Life Technologies and Expression Analysis (LTEA) Assay for Bcl-2 (BCL2L11) gene using HepaRG (AID 2283473). In short, it runs like this:
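BCL2L11 transcript levels are measured by Fluidigm qRT-PCR, normalized to three housekeeping genes. HepaRG cultures were plated 48 h, then treated 48 h with test chemical (top 100 uM, half-log, 0.5% DMSO vehicle); curves were fitted bidirectionally against DMSO.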

Read-out in experiment [14]: Apolipoprotein A-V (APOA5) gene, APOA5 (gene 116519)
The experiment can be described thus: LTEA_HepaRG_APOA5: Life Technologies and Expression Analysis (LTEA) Assay for Apolipoprotein A-V (APOA5) gene using HepaRG (AID 2283474). In short, it runs like this:
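APOA5 transcript levels were quantified by qRT-PCR, normalized to three housekeeping genes, after 48 h chemical treatment of HepaRG cells (8 points, 100 uM maximum, half-log steps, 0.5% DMSO). Curves fitted in both directions against vehicle.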

Read-out in experiment [15]: Apoptosis regulator Bcl-2 (Homo sapiens) (UniProt P10415)
Nature of the experiment: LTEA_HepaRG_BCL2: Life Technologies and Expression Analysis (LTEA) Assay for Bcl-2 gene using HepaRG (AID 2283475). An outline of the steps:
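qRT-PCR of BCL2 transcript, normalized to three housekeeping genes (ACTB, GAPDH, POLR2A), after 48 h chemical exposure of HepaRG cells; concentrations top 100 uM with half-log dilutions, 0.5% DMSO vehicle, duplicates; changes up or down fitted relative to vehicle.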

Read-out in experiment [16]: Bcl-2 (BID) gene, BID (gene 637)
Nature of the experiment: LTEA_HepaRG_BID: Life Technologies and Expression Analysis (LTEA) Assay for Bcl-2 (BID) gene using HepaRG (AID 2283476). An outline of the steps:
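Duplicate 48 h treatments of HepaRG cells in serum-free induction medium spanned 100 uM downward in half-log steps, 0.5% DMSO. Transcript change quantified by qRT-PCR against three housekeeping genes, fitted up or down versus DMSO.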

Read-out in experiment [17]: Caspase-3 (Homo sapiens) (UniProt P42574)
Nature of the experiment: LTEA_HepaRG_CASP3: Life Technologies and Expression Analysis (LTEA) Assay for cysteine-aspartic acid protease (CASP3) using HepaRG (AID 2283477). An outline of the steps:
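Expression of CASP3 was quantified by TaqMan qRT-PCR against three housekeeping genes (ACTB, GAPDH, POLR2A), bidirectionally versus 0.5% DMSO. HepaRG cultures received compounds in duplicate, top 100 uM with half-log steps, for 48 h in serum-free induction medium.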

Read-out in experiment [18]: Cytochrome P450 (CYP24A1), CYP24A1 (gene 1591)
Nature of the experiment: LTEA_HepaRG_CYP24A1: Life Technologies and Expression Analysis (LTEA) Assay for Cytochrome P450 (CYP24A1) using HepaRG (AID 2283478). In short, it runs like this:
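mRNA of CYP24A1 quantified by TaqMan qRT-PCR (ACTB/GAPDH/POLR2A normalization) after 48 h chemical exposure of HepaRG cells, top concentration 100 uM, half-log steps, 0.5% DMSO vehicle, duplicates. Curves fitted bidirectionally against DMSO baseline.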

Read-out in experiment [19]: Cytochrome P450 (CYP1A2), CYP1A2 (gene 1544)
The experiment can be described thus: LTEA_HepaRG_CYP1A2: Life Technologies and Expression Analysis (LTEA) Assay for Cytochrome P450 (CYP1A2) using HepaRG (AID 2283479). An outline of the steps: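 CYP1A2 transcript measured by TaqMan qRT-PCR against three housekeeping genes after 48-hour chemical exposure of HepaRG cells. Eight-point half-log series topping at 100 uM in 0.5% DMSO, duplicates; gain or loss fitted relative to vehicle.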

Calls of active or inactive are those of the source. Rule for the calls: active = hit-call score of the fitted dose curve at least 0.9, where 1 is the maximum; inactive = score below 0.9.

Chain of Caspase-3 (Homo sapiens) (P42574 whole entry, looked up): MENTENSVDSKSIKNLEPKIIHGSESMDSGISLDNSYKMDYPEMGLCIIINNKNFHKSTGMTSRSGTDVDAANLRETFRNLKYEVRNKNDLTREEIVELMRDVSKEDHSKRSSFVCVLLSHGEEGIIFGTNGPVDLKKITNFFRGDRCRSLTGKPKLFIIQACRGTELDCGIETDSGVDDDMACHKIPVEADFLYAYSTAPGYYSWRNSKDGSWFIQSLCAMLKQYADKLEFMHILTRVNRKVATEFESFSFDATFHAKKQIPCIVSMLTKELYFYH
Chain of Broad substrate specificity ATP-binding cassette transporter ABCG2 (Homo sapiens) (Q9UNQ0 whole entry, looked up): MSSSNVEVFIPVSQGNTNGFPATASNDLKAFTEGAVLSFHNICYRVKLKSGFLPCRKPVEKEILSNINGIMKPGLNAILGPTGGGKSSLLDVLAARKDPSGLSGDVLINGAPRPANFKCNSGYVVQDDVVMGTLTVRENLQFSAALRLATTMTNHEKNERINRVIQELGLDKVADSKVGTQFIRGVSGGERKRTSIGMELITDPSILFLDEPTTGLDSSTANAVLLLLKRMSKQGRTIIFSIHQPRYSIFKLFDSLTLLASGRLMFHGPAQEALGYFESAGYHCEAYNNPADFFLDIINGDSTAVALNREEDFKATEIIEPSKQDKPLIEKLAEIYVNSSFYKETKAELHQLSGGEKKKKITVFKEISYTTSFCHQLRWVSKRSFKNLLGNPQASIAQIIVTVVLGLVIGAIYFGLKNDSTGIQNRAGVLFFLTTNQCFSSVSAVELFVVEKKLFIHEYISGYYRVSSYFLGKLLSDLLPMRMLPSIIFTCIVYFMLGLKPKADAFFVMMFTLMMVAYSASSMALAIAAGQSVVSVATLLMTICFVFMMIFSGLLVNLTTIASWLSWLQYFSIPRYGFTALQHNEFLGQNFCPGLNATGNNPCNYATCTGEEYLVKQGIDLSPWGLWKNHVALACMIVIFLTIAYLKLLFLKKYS
Chain of Apoptosis regulator Bcl-2 (Homo sapiens) (P10415 whole entry, looked up): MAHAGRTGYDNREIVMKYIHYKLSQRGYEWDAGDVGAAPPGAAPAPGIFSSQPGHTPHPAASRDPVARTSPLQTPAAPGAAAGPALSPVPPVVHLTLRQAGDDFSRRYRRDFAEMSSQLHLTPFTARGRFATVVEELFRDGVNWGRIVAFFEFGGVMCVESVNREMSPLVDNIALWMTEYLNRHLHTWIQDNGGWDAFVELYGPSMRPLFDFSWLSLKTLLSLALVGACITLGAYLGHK

Usually AC50 stands for the midpoint of the concentration-response curve, whichever way the signal moves. In the case of `[N-]=[N+]=[N-]`, the outcome in experiment [1], in experiment [2], in experiment [4], in [7], in experiment [8] and in [9] was inactive. Moreover, the call in [10], in experiment [11], in [16], in [17], in experiment [18] and in experiment [19] was inactive. In addition, the concentration at half-maximal activity (AC50) in experiment [3] is 69.3 µM (active); in experiment [5], 34.4 µM (active); in experiment [6], 73.4 µM (active); in [12] it was 77.9 µM (active); in [13], 80.6 µM (active); in experiment [14], 50 µM (active). In addition, in experiment [15], the concentration at half-maximal activity (AC50) is 76.8 µM (active).

Turning to `OCC1CO1` (stereo not given), the molecule was classed as inactive in experiment [1], in [2], in experiment [3], in experiment [4], in experiment [5] and in experiment [6]. The molecule was classed as inactive in [7], in experiment [8], in [9], in experiment [10], in experiment [11] and in [12]. The outcome in experiment [13], in experiment [14], in experiment [15], in experiment [16], in experiment [17] and in experiment [18] was inactive. Also, in experiment [19], the molecule was classed as inactive.

For `Cc1ccc(N)cc1N`, the call in [1], in experiment [2], in experiment [3], in experiment [4], in experiment [5] and in experiment [6] was inactive. For the same molecule, the call in experiment [7], in experiment [8], in experiment [9], in [10], in [11] and in experiment [12] was inactive. In addition, the molecule was called inactive in experiment [13], in experiment [14], in experiment [15], in [16], in experiment [17] and in experiment [18]. Further, the half-maximal activity concentration (AC50) in experiment [19] was 21.5 µM (active).

Consider `Cc1ccc([N+](=O)[O-])cc1C`, for which the result in [1], in experiment [2], in [3], in experiment [4], in experiment [5] and in experiment [6] was inactive. The call in [7], in experiment [8], in [9], in [10], in experiment [11] and in experiment [12] was inactive. In addition, the molecule was called inactive in experiment [13], in [14], in [15], in [16], in experiment [17] and in experiment [18]. Also, in experiment [19], the result was inactive.

Regarding `O=[N+]([O-])c1ccc(Cl)c(Cl)c1`, the molecule was classed as inactive in experiment [1], in [2], in experiment [3], in [4], in experiment [5] and in experiment [6]. Further, the molecule was called inactive in [7], in experiment [8], in experiment [9], in [10], in [11] and in experiment [12]. The result in experiment [13], in experiment [14], in experiment [15], in experiment [16], in experiment [17] and in [18] was inactive. In addition, in [19], the AC50 is 1.36 µM (active).

For the origin of these results see PubChem BioAssay (EPA / NIEHS).
